The values that follow come from publication PMC7862700, “An all-to-all approach to the identification of sequence-specific readers for epigenetic DNA modifications on cytosine”.

Common to all, as to assay: DAPPL (digital affinity profiling via proximity ligation, sequencing); 10 mM Tris-HCl pH 7.5, 50 mM NaCl, 1 mM DTT, 4% glycerol, room temperature, 30 min; GST-TFs on glutathione beads, 16-mer random dsDNA library, 0.1% formaldehyde crosslink after washing; high values mean tight binding
One assay concerns the target T1, FEV (Homo sapiens, UniProt Q99581 1-238).
T1 sequence: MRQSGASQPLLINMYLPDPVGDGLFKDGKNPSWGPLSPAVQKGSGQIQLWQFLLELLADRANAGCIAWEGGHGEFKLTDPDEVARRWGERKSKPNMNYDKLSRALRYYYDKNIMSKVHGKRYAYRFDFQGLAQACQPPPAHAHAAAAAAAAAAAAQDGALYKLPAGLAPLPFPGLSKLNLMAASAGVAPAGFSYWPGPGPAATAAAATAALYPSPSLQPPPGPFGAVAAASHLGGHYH
As to conditions: protein: recombinant; tags: N-terminal GST; dsDNA, one strand shown. Summed up: (§1)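 Human transcription factors were made in yeast as GST fusions, captured on glutathione beads and barcoded with DNA. With a tag-only sample included, the pool was incubated with 200 nmole of a random double-stranded 16-mer DNA library in Tris/NaCl/DTT/glycerol buffer at room temperature for 30 min, then crosslinked with 0.1% formaldehyde after washing, ligated by proximity, amplified and sequenced. For binding signal, each hexamer's read frequency for a factor is divided by its frequency for the tag-only sample.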

The next assay has as its target ETV5 (Homo sapiens, UniProt P41161 1-510). As to conditions: protein: recombinant; tags: N-terminal GST; dsDNA, one strand shown. The method in brief: as §1
The target of a further assay is HSF1 (Homo sapiens, UniProt Q00613 1-529). As to conditions: protein: recombinant; tags: N-terminal GST; chain copies: 3; dsDNA, one strand shown. The method in brief: as §1
HSF1, sequence (Q00613 whole entry): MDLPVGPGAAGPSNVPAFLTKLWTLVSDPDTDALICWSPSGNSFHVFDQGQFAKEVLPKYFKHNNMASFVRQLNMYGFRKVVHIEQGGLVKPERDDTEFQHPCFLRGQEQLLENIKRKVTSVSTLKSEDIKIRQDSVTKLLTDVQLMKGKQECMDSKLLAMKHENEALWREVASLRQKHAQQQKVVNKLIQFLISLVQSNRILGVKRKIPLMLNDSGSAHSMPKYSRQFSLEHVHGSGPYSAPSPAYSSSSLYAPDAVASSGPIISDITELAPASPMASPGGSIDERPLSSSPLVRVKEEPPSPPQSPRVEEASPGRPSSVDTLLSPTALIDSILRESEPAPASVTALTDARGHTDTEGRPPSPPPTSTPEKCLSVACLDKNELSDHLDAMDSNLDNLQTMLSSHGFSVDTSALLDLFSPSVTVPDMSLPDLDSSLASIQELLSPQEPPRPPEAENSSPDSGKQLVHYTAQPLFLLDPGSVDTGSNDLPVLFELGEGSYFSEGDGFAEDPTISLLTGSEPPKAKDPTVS
In another assay the target is T2, SPIC (Homo sapiens, UniProt Q8N5J4 1-248).
T2 sequence: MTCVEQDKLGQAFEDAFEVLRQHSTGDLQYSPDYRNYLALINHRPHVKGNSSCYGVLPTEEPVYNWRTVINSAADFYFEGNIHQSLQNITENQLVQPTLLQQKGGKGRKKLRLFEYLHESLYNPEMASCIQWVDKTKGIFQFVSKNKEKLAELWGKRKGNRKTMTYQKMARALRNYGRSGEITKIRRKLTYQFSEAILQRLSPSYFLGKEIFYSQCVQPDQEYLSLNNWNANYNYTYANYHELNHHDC
As to conditions: protein: recombinant; tags: N-terminal GST; dsDNA, one strand shown. Summed up: as §1

The target of another assay is ELF4 (Homo sapiens, UniProt Q99607 1-663). The conditions noted are these: protein: recombinant; tags: N-terminal GST; dsDNA, one strand shown. The method in brief: as §1
ELF4, sequence (Q99607 whole entry): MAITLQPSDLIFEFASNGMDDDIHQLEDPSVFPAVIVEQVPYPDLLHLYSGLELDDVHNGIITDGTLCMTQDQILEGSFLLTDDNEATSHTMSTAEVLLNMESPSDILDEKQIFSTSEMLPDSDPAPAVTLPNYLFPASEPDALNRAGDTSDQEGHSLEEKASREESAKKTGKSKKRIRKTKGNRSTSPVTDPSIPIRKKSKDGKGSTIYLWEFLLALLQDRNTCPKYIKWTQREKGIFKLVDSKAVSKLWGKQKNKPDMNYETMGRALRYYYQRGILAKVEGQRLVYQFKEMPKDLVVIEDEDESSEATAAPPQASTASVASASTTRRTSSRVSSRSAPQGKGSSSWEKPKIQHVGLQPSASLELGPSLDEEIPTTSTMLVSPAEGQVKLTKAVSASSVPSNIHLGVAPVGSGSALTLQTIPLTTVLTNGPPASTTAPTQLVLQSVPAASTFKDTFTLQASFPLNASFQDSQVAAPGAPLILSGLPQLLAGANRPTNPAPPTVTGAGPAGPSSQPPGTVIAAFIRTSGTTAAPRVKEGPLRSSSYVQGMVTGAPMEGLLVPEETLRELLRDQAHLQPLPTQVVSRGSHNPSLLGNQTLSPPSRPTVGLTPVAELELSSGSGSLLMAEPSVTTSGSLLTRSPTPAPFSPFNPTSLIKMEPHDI
The target of another assay is T3, ELK4 (Homo sapiens, UniProt P28324-2 1-405).
T3 sequence: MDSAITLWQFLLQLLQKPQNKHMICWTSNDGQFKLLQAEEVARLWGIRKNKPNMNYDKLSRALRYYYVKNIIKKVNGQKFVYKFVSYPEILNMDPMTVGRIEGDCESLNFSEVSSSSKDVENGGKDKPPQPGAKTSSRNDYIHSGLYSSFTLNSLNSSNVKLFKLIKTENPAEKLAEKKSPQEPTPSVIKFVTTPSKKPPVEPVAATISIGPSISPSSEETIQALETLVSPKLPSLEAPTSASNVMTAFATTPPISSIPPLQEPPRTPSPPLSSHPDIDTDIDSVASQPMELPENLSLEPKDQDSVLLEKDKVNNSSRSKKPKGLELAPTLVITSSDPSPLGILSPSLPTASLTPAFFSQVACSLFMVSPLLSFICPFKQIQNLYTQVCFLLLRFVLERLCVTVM
As to conditions: protein: recombinant; tags: N-terminal GST; dsDNA, one strand shown. Summed up:
as §1

In another assay the target is T4, ETV2 (Homo sapiens, UniProt O00321 1-342).
T4 sequence: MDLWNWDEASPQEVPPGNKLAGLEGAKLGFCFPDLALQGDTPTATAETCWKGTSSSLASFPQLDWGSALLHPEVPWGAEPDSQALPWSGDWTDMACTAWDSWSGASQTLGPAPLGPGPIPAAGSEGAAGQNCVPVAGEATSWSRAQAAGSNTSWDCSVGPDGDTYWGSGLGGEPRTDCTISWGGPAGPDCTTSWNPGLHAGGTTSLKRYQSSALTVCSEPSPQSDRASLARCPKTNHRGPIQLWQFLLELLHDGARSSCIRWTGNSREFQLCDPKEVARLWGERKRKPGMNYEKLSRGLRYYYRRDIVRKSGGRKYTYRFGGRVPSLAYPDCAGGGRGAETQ
As to conditions: protein: recombinant; tags: N-terminal GST; dsDNA, one strand shown. The method in brief: as §1

The target of the next assay is T5, ELF3 (Homo sapiens, UniProt P78545 1-371).
T5 sequence: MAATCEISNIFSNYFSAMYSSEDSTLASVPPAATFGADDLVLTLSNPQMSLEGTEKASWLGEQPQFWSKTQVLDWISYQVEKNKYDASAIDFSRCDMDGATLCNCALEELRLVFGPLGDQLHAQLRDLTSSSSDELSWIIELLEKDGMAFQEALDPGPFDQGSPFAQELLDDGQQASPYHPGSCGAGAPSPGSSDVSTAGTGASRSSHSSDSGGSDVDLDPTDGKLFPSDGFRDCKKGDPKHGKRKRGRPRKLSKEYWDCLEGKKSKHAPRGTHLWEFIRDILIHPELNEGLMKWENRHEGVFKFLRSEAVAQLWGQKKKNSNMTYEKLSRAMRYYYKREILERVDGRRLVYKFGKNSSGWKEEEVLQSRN
The conditions noted are these: protein: recombinant; tags: N-terminal GST; dsDNA, one strand shown. Summed up:
as §1

A further assay addresses CRX (Homo sapiens, UniProt O43186 1-299). As to conditions: protein: recombinant; tags: N-terminal GST; dsDNA, one strand shown. The method in brief: as §1
A further assay concerns the target ETV1 (Homo sapiens, UniProt P50549 1-477). As to conditions: protein: recombinant; tags: N-terminal GST; dsDNA, one strand shown. Summed up: as §1
A further assay has as its target T6, ERF (Homo sapiens, UniProt P50548 1-548).
T6 sequence: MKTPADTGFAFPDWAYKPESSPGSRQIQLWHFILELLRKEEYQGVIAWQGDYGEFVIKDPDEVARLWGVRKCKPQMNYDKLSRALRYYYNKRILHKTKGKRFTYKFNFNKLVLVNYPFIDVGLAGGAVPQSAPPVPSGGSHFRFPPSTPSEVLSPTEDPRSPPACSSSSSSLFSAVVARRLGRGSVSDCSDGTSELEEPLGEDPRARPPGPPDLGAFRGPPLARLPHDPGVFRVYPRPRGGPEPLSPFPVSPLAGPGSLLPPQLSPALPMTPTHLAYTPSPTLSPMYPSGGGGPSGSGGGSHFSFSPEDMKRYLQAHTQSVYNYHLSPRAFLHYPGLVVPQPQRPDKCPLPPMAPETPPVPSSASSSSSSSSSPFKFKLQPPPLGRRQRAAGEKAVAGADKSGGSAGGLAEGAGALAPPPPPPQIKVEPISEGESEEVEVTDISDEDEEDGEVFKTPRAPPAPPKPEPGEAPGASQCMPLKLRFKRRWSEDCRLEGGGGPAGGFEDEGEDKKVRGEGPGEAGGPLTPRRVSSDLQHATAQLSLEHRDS
As to conditions: protein: recombinant; tags: N-terminal GST; dsDNA, one strand shown. Summed up:
as §1

The target of a further assay is T7, ETV3L (Homo sapiens, UniProt Q6ZN32 1-361).
T7 sequence: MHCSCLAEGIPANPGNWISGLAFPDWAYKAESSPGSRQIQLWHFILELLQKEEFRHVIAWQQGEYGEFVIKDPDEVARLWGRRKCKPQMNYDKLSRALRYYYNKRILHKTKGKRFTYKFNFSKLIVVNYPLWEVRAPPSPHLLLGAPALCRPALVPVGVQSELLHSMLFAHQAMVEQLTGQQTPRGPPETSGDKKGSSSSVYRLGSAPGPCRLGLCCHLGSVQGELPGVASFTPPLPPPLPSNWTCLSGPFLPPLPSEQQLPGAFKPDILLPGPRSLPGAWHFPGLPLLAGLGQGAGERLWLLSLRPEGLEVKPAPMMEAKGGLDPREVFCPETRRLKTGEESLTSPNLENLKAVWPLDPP
As to conditions: protein: recombinant; tags: N-terminal GST; dsDNA, one strand shown. The method in brief:
as §1

The next assay addresses T8, ETS2 (Homo sapiens, UniProt P15036 1-469).
T8 sequence: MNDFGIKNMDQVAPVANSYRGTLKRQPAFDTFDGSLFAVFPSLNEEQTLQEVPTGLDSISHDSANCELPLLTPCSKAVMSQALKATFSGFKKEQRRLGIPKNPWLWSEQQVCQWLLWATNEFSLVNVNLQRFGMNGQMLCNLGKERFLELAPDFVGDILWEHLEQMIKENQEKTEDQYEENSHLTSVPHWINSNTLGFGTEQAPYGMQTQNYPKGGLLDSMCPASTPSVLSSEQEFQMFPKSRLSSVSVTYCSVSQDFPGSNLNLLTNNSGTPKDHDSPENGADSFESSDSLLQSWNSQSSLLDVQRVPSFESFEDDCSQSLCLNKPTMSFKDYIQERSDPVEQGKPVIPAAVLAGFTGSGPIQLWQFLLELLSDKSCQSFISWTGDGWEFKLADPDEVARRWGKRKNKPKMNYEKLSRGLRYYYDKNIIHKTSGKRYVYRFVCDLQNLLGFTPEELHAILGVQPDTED
As to conditions: protein: recombinant; tags: N-terminal GST; dsDNA, one strand shown. The method in brief: as §1

The target of the next assay is T9, SPDEF (Homo sapiens, UniProt O95238 1-335).
T9 sequence: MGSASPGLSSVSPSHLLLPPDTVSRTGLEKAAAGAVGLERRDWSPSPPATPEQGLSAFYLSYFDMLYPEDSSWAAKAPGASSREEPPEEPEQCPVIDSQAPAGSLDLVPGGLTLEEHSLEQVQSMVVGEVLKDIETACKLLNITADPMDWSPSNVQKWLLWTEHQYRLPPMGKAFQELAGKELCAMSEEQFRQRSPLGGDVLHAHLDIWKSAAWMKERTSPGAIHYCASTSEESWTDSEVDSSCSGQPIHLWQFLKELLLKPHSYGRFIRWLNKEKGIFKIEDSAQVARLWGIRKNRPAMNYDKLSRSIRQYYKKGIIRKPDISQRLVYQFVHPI
As to conditions: protein: recombinant; tags: N-terminal GST; dsDNA, one strand shown. Summed up: as §1

In a further assay the target is T10, ETV7 (Homo sapiens, UniProt Q9Y603 1-341).
T10 sequence: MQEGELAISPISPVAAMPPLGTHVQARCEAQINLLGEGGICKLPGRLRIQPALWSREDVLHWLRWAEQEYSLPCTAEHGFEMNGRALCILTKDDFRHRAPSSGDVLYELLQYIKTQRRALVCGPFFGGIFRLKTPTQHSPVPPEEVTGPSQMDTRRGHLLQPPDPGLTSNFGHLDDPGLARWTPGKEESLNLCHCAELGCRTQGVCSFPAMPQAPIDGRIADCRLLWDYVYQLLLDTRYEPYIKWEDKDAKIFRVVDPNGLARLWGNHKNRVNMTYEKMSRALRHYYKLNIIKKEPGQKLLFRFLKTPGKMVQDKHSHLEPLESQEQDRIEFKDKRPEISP
The conditions noted are these: protein: recombinant; tags: N-terminal GST; dsDNA, one strand shown. The method in brief:
as §1

A further assay has as its target T11, ELF5 (Homo sapiens, UniProt Q9UKW6-2 1-255).
T11 sequence: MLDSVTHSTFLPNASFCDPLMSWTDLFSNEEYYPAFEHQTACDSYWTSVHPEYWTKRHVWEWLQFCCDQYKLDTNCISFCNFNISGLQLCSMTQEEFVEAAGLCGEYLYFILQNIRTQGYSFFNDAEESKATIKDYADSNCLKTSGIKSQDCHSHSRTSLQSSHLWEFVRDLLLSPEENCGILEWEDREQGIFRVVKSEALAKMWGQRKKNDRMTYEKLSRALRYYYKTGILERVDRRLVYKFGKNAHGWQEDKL
As to conditions: protein: recombinant; tags: N-terminal GST; dsDNA, one strand shown. The method in brief: as §1

In a further assay the target is T12, ETV3 (Homo sapiens, UniProt P41162-2 1-143).
T12 sequence: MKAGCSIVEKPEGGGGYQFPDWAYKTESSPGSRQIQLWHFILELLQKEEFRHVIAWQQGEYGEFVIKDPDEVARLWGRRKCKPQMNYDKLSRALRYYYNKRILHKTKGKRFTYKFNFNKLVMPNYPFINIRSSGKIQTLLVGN
As to conditions: protein: recombinant; tags: N-terminal GST; dsDNA, one strand shown. Summed up: as §1

In the next assay the target is ETV6 (Homo sapiens, UniProt P41212 1-452). As to conditions: protein: recombinant; tags: N-terminal GST; dsDNA, one strand shown. The method in brief:
as §1

ETV6, sequence (P41212 whole entry): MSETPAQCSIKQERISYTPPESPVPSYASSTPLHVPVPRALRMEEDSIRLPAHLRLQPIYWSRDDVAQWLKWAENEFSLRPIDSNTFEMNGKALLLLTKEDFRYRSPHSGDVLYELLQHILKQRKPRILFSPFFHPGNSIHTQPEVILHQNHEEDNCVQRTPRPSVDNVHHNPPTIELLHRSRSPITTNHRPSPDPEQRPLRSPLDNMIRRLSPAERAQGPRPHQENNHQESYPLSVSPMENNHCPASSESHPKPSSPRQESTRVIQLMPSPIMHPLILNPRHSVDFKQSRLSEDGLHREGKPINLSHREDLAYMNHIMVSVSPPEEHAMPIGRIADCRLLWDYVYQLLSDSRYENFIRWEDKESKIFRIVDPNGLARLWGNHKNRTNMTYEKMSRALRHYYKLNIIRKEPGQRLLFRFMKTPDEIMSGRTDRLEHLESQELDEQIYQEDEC
ETV5, sequence (P41161 whole entry): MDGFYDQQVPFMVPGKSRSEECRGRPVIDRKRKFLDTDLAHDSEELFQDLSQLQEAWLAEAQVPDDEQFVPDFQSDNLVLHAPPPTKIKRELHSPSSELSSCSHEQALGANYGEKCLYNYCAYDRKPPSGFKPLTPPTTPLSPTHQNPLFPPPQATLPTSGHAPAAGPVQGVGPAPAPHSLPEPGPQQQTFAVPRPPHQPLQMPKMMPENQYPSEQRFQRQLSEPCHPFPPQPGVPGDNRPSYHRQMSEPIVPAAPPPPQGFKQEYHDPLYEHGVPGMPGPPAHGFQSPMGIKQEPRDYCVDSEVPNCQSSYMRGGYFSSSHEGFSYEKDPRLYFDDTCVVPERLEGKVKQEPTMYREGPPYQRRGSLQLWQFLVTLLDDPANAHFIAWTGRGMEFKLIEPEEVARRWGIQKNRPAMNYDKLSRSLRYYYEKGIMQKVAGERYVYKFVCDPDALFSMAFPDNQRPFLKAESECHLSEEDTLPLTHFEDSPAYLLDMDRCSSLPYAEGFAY
CRX, sequence (O43186 whole entry): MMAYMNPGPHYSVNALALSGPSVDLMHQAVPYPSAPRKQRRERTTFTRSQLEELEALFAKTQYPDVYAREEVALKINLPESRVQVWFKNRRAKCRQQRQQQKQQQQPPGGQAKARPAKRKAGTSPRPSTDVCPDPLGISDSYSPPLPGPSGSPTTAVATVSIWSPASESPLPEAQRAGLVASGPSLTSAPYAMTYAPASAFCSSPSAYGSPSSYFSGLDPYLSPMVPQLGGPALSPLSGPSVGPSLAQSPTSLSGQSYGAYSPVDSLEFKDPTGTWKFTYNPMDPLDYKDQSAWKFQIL
ETV1, sequence (P50549 whole entry): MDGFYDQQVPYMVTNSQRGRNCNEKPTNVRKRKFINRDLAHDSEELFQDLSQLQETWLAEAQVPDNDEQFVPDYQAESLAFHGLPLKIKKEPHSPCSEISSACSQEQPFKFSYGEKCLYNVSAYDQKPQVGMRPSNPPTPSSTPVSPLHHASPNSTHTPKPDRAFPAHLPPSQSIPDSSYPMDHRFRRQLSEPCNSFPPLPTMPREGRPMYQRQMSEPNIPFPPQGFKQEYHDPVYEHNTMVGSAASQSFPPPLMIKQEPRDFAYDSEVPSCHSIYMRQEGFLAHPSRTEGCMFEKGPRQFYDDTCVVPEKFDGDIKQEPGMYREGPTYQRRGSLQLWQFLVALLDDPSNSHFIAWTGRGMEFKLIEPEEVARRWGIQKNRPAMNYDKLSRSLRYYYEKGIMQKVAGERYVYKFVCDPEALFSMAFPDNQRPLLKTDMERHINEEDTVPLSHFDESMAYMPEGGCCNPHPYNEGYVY

AATTGT: the binding signal with FEV was 1.25 fold enrichment (6-mer frequency, TF over GST control); with ETV5, 1.2 fold enrichment (6-mer frequency, TF over GST control); with HSF1, 1.18 fold enrichment (6-mer frequency, TF over GST control); with SPIC it was 1.26 fold enrichment (6-mer frequency, TF over GST control); with ELF4, 1.29 fold enrichment (6-mer frequency, TF over GST control); with ELK4, 1.14 fold enrichment (6-mer frequency, TF over GST control). The binding signal in the assay with ETV2 is 1.33 fold enrichment (6-mer frequency, TF over GST control); in the assay with ELF3, 1.31 fold enrichment (6-mer frequency, TF over GST control); in the assay with CRX, 1.17 fold enrichment (6-mer frequency, TF over GST control); in the assay with ETV1, 1.22 fold enrichment (6-mer frequency, TF over GST control); with ERF, 1.36 fold enrichment (6-mer frequency, TF over GST control); with ETV3L it was 1.29 fold enrichment (6-mer frequency, TF over GST control). Moreover, the binding signal with ETS2 was 1.31 fold enrichment (6-mer frequency, TF over GST control); with SPDEF, 1.21 fold enrichment (6-mer frequency, TF over GST control); with ETV7, 1.39 fold enrichment (6-mer frequency, TF over GST control); with ELF5, 1.35 fold enrichment (6-mer frequency, TF over GST control); in the assay with ETV3 it was 1.31 fold enrichment (6-mer frequency, TF over GST control); with ETV6 it was 1.26 fold enrichment (6-mer frequency, TF over GST control).
